Laboratory results as given in PubChem BioAssay (NCI).
This is part of a sample that, as a whole, favours compounds with a hit. Of some 83,000 tested, about 20% had one in any assay.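 Testing used 96-well plates and a 48-hour single-concentration exposure. Example: -40 means 40% of the starting cells died.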 Unmarked numbers belong to inactive results. Calls of active or inactive are those of the source. Rule for the calls: active = growth percent below 10; inactive = the rest.

tested on: UACC-257 melanoma; assay: NCI-60 one-dose screen, 48 h (100 = growth as untreated, 0 = no growth, -100 = all killed); conditions: 10 µM unless noted

Q: CCOC(=O)c1cc(C(=O)c2ccc(O)c(O)c2)n2ccc(-c3ccn4c(C(=O)c5ccc(O)c(O)c5)cc(C(=O)OCC)c4c3)cc12 was tested. Which growth did it give?
A: Its growth is 100%.

Q: How did the growth turn out when CC1C(/C=N/Nc2ccccc2)C(C#N)(C#N)C1(C#N)C#N (stereo unspecified) was run?
A: The growth was 98.6%.

Q: How did the growth turn out when O=C(/C=C/c1ccc(C(F)(F)F)cc1)Nc1ccc(C=C2c3ccccc3C(=O)c3ccccc32)cc1 was run?
A: Its growth is 35.1%.

Q: How did the growth turn out when CC/C=C\C[C@H](O)C/C=C1/C(=O)C=C[C@@]1(C)C/C=C\CCCC(=O)OC was run?
A: Its growth is 87.1%.

Q: With COc1cc(-c2nn(-c3ccc(C(=O)O)cc3)cc2C(=O)O)ccc1O as the compound, how does the growth read?
A: Its growth is 103%.

Q: With COc1ccc(O)c(N=Nc2nccs2)c1 as the compound, how does the growth read?
A: Its growth is 93.7%.

Q: How did the growth turn out when NCCNc1nc(Nc2ccc(-c3nc4ccccc4[nH]3)cc2)c2cn[nH]c2n1 was run?
A: Its growth is 104%.

Q: Which growth does the source give for COc1cc(-c2nn(-c3ccc(Br)cc3)cc2C(=O)O)ccc1O here?
A: Its growth is 107%.

Q: Which growth does the source give for OCCN1CCN(c2nc(Nc3ccc(-c4nc5ccccc5[nH]4)cc3)c3cn[nH]c3n2)CC1 here?
A: Its growth is -89% (active).

Q: For O=c1oc2c(C(F)(F)F)cccc2cc1-c1csc(Nc2ccc(OCCF)cc2)n1, which growth is on record?
A: Its growth is 55.2%.

Q: With N#Cc1nnn(-c2ccc(S(N)(=O)=O)cc2)c1NC(=O)CCl as the compound, how does the growth read?
A: The growth was 89%.

Q: C=C1C(=O)O[C@H]2[C@H]1CC/C(C=Nc1ccc(C(F)(F)F)cc1N)=C\CC[C@@]1(C)O[C@@H]21 was tested. Which growth did it give?
A: Its growth is 13%.

Q: Which growth does the source give for CSc1ccc(-c2ccccc(=O)c2O)cc1 here?
A: The growth was -4.11% (active).

Q: How did the growth turn out when Clc1ccc2c(NCCNc3nc(N4CCCCC4)nc4ccccc34)ccnc2c1 was run?
A: The growth was -70.2% (active).

Q: How did the growth turn out when Cn1ccnc1C(=O)/C=C/c1ccc(CC(=O)Nc2ccccc2)cc1 was run?
A: The growth was 78.7%.

Q: How did the growth turn out when CC(C)CSc1nc(N)nc2c1ncn2C1OC(CO)C(O)C1O (stereo unspecified) was run?
A: Its growth is 104%.

Q: For Cc1cc(N[C@@H]2CCC[C@H](Nc3ccnc4cc(Cl)ccc34)C2)nc(N2CCCCCC2)n1, which growth is on record?
A: Its growth is -76.5% (active).

Q: How did the growth turn out when CC(C)(CCCN=C(N)Nc1ccc(Cl)cc1)c1ccc(F)cc1 was run?
A: Its growth is 86.6%.

Q: Which growth does the source give for COc1ccc(-c2nc(SCC(=O)Nc3ccc(C(=O)/C=C/c4ccc(Cl)cc4)cc3)[nH]c(=O)c2C#N)cc1 here?
A: The growth was 102%.

Q: With FC(F)(F)Oc1ccc2nc3nc4ccc[nH]c4cc3c2c1 as the compound, how does the growth read?
A: Its growth is 103%.

Q: How did the growth turn out when CCOC(=O)C(C)(C#N)C1C=CCCC1 (stereo unspecified) was run?
A: The growth was 93.6%.

Q: O=C1/C(=C/c2ccc(OCCCOc3ccc(Cl)cc3)cc2)N=C2SCCCN12 was tested. Which growth did it give?
A: Its growth is 102%.

Q: With COc1cc(-c2nn(-c3ccc(C)cc3)cc2C(=O)O)ccc1O as the compound, how does the growth read?
A: Its growth is 105%.

Q: With CC(=O)c1cc2c(N)c(C(=O)Nc3cccc(F)c3C)sc2nc1C as the compound, how does the growth read?
A: The growth was 74.5%.

Q: COc1ccc(C2C(C#N)=C(N)Oc3n[nH]c(-c4cccs4)c32)cc1I (stereo unspecified) was tested. Which growth did it give?
A: Its growth is 89.4%.

Q: For CC(=O)c1cc(C(=O)c2ccc3c(c2)Sc2ccccc2N3)n2ccccc12, which growth is on record?
A: The growth was 51.4%.

Q: Which growth does the source give for CCOC(=O)c1c(C(=O)OCC)c2cc(-c3ccn4c(C(=O)c5ccccc5)c(C(=O)OCC)c(C(=O)OCC)c4c3)ccn2c1C(=O)c1ccccc1 here?
A: The growth was 95.1%.

Q: For Cc1cc(N2CCCC2)nc(NC2CCCC(Nc3ccnc4cc(Cl)ccc34)C2)n1 (stereo unspecified), which growth is on record?
A: Its growth is -84.3% (active).

Q: Which growth does the source give for COc1ccc2c(c1)CC/C(=C\c1cncc(Br)c1)C2=O here?
A: Its growth is 112%.

Q: For CCc1nc(N)nc(N)c1C#CC(C)c1ccc(-c2ccncc2)cc1Cl (stereo unspecified), which growth is on record?
A: The growth was 31.9%.

Q: Which growth does the source give for CC(=O)O[C@H]1C(=O)[C@@]2(C)[C@H]([C@H](OC(=O)c3ccccc3)[C@]3(O)C[C@H](OC(=O)[C@H](OC(=O)CCC(=O)OC4CCC(S/N=C(N)/N=C(\N)N(C)C)CC4)[C@@H](NC(=O)c4ccccc4)c4ccccc4)C(C)=C1C3(C)C)[C@]1(OC(C)=O)CO[C@@H]1C[C@@H]2O (stereo partly specified) here?
A: Its growth is 58%.

Q: Which growth does the source give for CCNC(=O)Oc1ccc(/C(=C(\C)c2ccc(Cl)cc2)c2ccc(OCCN3CCCCC3)cc2)cc1 here?
A: Its growth is -33.9% (active).

Q: For CCOc1ccc(C(C)=O)cc1NC(=O)c1cccc(-c2nnn(CC)n2)c1, which growth is on record?
A: The growth was 57.1%.

Q: With CC/C=C\C[C@H]1C/C=C2/C(=O)C=C[C@H]2C/C=C\CCCC(=O)O1 as the compound, how does the growth read?
A: Its growth is 47.1%.

Q: COc1cccc2c1C(=O)c1c(O)c3c(c(O)c1C2=O)C[C@](O)(C(=O)CO)C[C@H]3O[C@@H]1C[C@@H](NC(=O)CCCCCN(C)C2(c3ccc(F)cc3)CC3CCC2C3)[C@H](O)[C@@H](C)O1 (stereo partly specified) was tested. Which growth did it give?
A: Its growth is 96.4%.

Q: For O=C(CN1CCCCC1)Nc1ccc2oc(=O)ccc2c1, which growth is on record?
A: Its growth is 96.3%.

Q: With COc1cc(C)c(C2C(C#N)=C(N)Oc3n[nH]c(-c4cccs4)c32)cc1C(C)C (stereo unspecified) as the compound, how does the growth read?
A: The growth was 90.4%.

Q: Which growth does the source give for CCNC(=O)Oc1ccc(/C(=C(\C)c2ccc(Cl)cc2)c2ccc(OCCN(CC)CC)cc2)cc1 here?
A: The growth was -54.9% (active).

tested on: M14 melanoma; assay: as above; conditions: 10 µM unless noted

Q: With CCOC(=O)c1cc(C(=O)c2ccc(O)c(O)c2)n2ccc(-c3ccn4c(C(=O)c5ccc(O)c(O)c5)cc(C(=O)OCC)c4c3)cc12 as the compound, how does the growth read?
A: The growth was 93.2%.

Q: For CC1C(/C=N/Nc2ccccc2)C(C#N)(C#N)C1(C#N)C#N (stereo unspecified), which growth is on record?
A: The growth was 33.2%.

Q: O=C(/C=C/c1ccc(C(F)(F)F)cc1)Nc1ccc(C=C2c3ccccc3C(=O)c3ccccc32)cc1 was tested. Which growth did it give?
A: The growth was 59.1%.

Q: How did the growth turn out when CC/C=C\C[C@H](O)C/C=C1/C(=O)C=C[C@@]1(C)C/C=C\CCCC(=O)OC was run?
A: Its growth is 101%.

Q: With COc1cc(-c2nn(-c3ccc(C(=O)O)cc3)cc2C(=O)O)ccc1O as the compound, how does the growth read?
A: Its growth is 33.5%.

Q: With COc1ccc(O)c(N=Nc2nccs2)c1 as the compound, how does the growth read?
A: Its growth is 105%.

Q: For NCCNc1nc(Nc2ccc(-c3nc4ccccc4[nH]3)cc2)c2cn[nH]c2n1, which growth is on record?
A: The growth was 96.1%.

Q: For COc1cc(-c2nn(-c3ccc(Br)cc3)cc2C(=O)O)ccc1O, which growth is on record?
A: Its growth is 102%.

Q: How did the growth turn out when OCCN1CCN(c2nc(Nc3ccc(-c4nc5ccccc5[nH]4)cc3)c3cn[nH]c3n2)CC1 was run?
A: Its growth is -78.3% (active).

Q: For O=c1oc2c(C(F)(F)F)cccc2cc1-c1csc(Nc2ccc(OCCF)cc2)n1, which growth is on record?
A: Its growth is 4.98% (active).

Q: Which growth does the source give for N#Cc1nnn(-c2ccc(S(N)(=O)=O)cc2)c1NC(=O)CCl here?
A: Its growth is 95.4%.

Q: With C=C1C(=O)O[C@H]2[C@H]1CC/C(C=Nc1ccc(C(F)(F)F)cc1N)=C\CC[C@@]1(C)O[C@@H]21 as the compound, how does the growth read?
A: The growth was 5.33% (active).

Q: How did the growth turn out when CSc1ccc(-c2ccccc(=O)c2O)cc1 was run?
A: Its growth is -6.35% (active).

Q: Clc1ccc2c(NCCNc3nc(N4CCCCC4)nc4ccccc34)ccnc2c1 was tested. Which growth did it give?
A: Its growth is -79.7% (active).

Q: How did the growth turn out when Cn1ccnc1C(=O)/C=C/c1ccc(CC(=O)Nc2ccccc2)cc1 was run?
A: The growth was 27.8%.

Q: With CC(C)CSc1nc(N)nc2c1ncn2C1OC(CO)C(O)C1O (stereo unspecified) as the compound, how does the growth read?
A: The growth was 116%.

Q: Which growth does the source give for Cc1cc(N[C@@H]2CCC[C@H](Nc3ccnc4cc(Cl)ccc34)C2)nc(N2CCCCCC2)n1 here?
A: Its growth is -89.2% (active).

Q: CC(C)(CCCN=C(N)Nc1ccc(Cl)cc1)c1ccc(F)cc1 was tested. Which growth did it give?
A: Its growth is 51.5%.

Q: With COc1ccc(-c2nc(SCC(=O)Nc3ccc(C(=O)/C=C/c4ccc(Cl)cc4)cc3)[nH]c(=O)c2C#N)cc1 as the compound, how does the growth read?
A: The growth was 77.9%.

Q: Which growth does the source give for FC(F)(F)Oc1ccc2nc3nc4ccc[nH]c4cc3c2c1 here?
A: The growth was 96.2%.

Q: CCOC(=O)C(C)(C#N)C1C=CCCC1 (stereo unspecified) was tested. Which growth did it give?
A: Its growth is 81.2%.

Q: With O=C1/C(=C/c2ccc(OCCCOc3ccc(Cl)cc3)cc2)N=C2SCCCN12 as the compound, how does the growth read?
A: The growth was 95.9%.

Q: How did the growth turn out when COc1cc(-c2nn(-c3ccc(C)cc3)cc2C(=O)O)ccc1O was run?
A: Its growth is 96.8%.

Q: Which growth does the source give for CC(=O)c1cc2c(N)c(C(=O)Nc3cccc(F)c3C)sc2nc1C here?
A: The growth was 65.2%.

Q: COc1ccc(C2C(C#N)=C(N)Oc3n[nH]c(-c4cccs4)c32)cc1I (stereo unspecified) was tested. Which growth did it give?
A: The growth was 90%.

Q: How did the growth turn out when CC(=O)c1cc(C(=O)c2ccc3c(c2)Sc2ccccc2N3)n2ccccc12 was run?
A: The growth was 20.1%.

Q: Which growth does the source give for CCOC(=O)c1c(C(=O)OCC)c2cc(-c3ccn4c(C(=O)c5ccccc5)c(C(=O)OCC)c(C(=O)OCC)c4c3)ccn2c1C(=O)c1ccccc1 here?
A: The growth was 101%.

Q: Which growth does the source give for Cc1cc(N2CCCC2)nc(NC2CCCC(Nc3ccnc4cc(Cl)ccc34)C2)n1 (stereo unspecified) here?
A: The growth was -83.6% (active).

Q: COc1ccc2c(c1)CC/C(=C\c1cncc(Br)c1)C2=O was tested. Which growth did it give?
A: The growth was 92.9%.

Q: With CCc1nc(N)nc(N)c1C#CC(C)c1ccc(-c2ccncc2)cc1Cl (stereo unspecified) as the compound, how does the growth read?
A: Its growth is 1.01% (active).

Q: How did the growth turn out when CC(=O)O[C@H]1C(=O)[C@@]2(C)[C@H]([C@H](OC(=O)c3ccccc3)[C@]3(O)C[C@H](OC(=O)[C@H](OC(=O)CCC(=O)OC4CCC(S/N=C(N)/N=C(\N)N(C)C)CC4)[C@@H](NC(=O)c4ccccc4)c4ccccc4)C(C)=C1C3(C)C)[C@]1(OC(C)=O)CO[C@@H]1C[C@@H]2O (stereo partly specified) was run?
A: Its growth is 30.1%.

Q: With CCNC(=O)Oc1ccc(/C(=C(\C)c2ccc(Cl)cc2)c2ccc(OCCN3CCCCC3)cc2)cc1 as the compound, how does the growth read?
A: The growth was -46.5% (active).

Q: For CCOc1ccc(C(C)=O)cc1NC(=O)c1cccc(-c2nnn(CC)n2)c1, which growth is on record?
A: The growth was 9.12% (active).

Q: For CC/C=C\C[C@H]1C/C=C2/C(=O)C=C[C@H]2C/C=C\CCCC(=O)O1, which growth is on record?
A: The growth was 19.1%.

Q: How did the growth turn out when COc1cccc2c1C(=O)c1c(O)c3c(c(O)c1C2=O)C[C@](O)(C(=O)CO)C[C@H]3O[C@@H]1C[C@@H](NC(=O)CCCCCN(C)C2(c3ccc(F)cc3)CC3CCC2C3)[C@H](O)[C@@H](C)O1 (stereo partly specified) was run?
A: The growth was -41.3% (active).

Q: For O=C(CN1CCCCC1)Nc1ccc2oc(=O)ccc2c1, which growth is on record?
A: The growth was 106%.

Q: For COc1cc(C)c(C2C(C#N)=C(N)Oc3n[nH]c(-c4cccs4)c32)cc1C(C)C (stereo unspecified), which growth is on record?
A: The growth was 105%.

Q: How did the growth turn out when CCNC(=O)Oc1ccc(/C(=C(\C)c2ccc(Cl)cc2)c2ccc(OCCN(CC)CC)cc2)cc1 was run?
A: The growth was -63.3% (active).
